Source: PubChem BioAssay AID624298 (National Center for Advancing Translational Sciences (NCATS), 2012)
Records with an inconclusive call do not appear. The call rests on the fitted dose curve; in most records, active means well fitted activation curve with a large enough effect; inconclusive means small, poorly fitted or top-dose-only effect; inactive means no such curve, though single readings can be large or run the other way.

experiment: Activators of T cell receptors: Hit Validation; settings: primary human leukocytes, cytokine release by HTRF, 48 h, TCR-stimulated with anti-CD3 beads; series mostly up to 46.1 µM; activation: at the top concentration; further: 0% is about no effect
Method in brief: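 Readout is IL-2 secretion by HTRF, measured after 48 hr in which primary human leukocytes received compound together with a-CD3 beads as the only TCR stimulus.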

activation, inactive:
COc1ccc(C(=O)Nc2cccc(NC(C)=O)c2)cc1OC -37.1%, CSCc1c(C(=O)OCC(=O)NC2CCCCC2)oc2ccccc12 3.06%, Cc1cc(OCC(=O)OCC(=O)NCC2CCCO2)ccc1Cl (centres undefined) 26.6%, C=CCNC(=S)Nc1ccc2nsnc2c1 22%, CC(=O)NC(CC(=O)O)C(=O)O (centres undefined) -17%, Cc1ccc(NC2=CC(=O)C(=O)c3ccccc32)c(C)c1 10.8%, Oc1ccccc1CN1CCCC(N2CCN(c3cccc(C(F)(F)F)c3)CC2)C1 (centres undefined) 10.3%, COc1ccc(OC)c(NC(=O)CSc2nc3[nH]c(=O)cc(O)c3s2)c1 10.8%, CSCCC(NC(=O)c1ccco1)C(=O)NCC1CCCO1 (centres undefined) -4.79%, CN(C)c1cccc(C(=O)N(Cc2ccccc2)Cc2ccccc2)c1 1.38%, O=C(COC(=O)C1CCN(c2ccc(C(F)(F)F)cn2)CC1)NCc1ccccc1 0.738%, Cc1ccc(S(=O)(=O)N2CCC(C(=O)NNC(=O)c3ccccc3O)CC2)cc1C 4.73%, O=C1C=C(NCCc2ccccc2)C2(CCCCC2)O1 7.06%, COc1ccccc1N1CCN(CCCC(=O)c2ccc(F)cc2)CC1 4.45%, O=C1/C(=C/c2cccnc2)SC(=S)N1Cc1ccco1 8.63%, COc1ccccc1N1CCN(C(=O)C2CCN(S(=O)(=O)c3ccccc3F)CC2)CC1 2.82%, COc1ccc(OC)c(NC(=O)COC(=O)c2ccc(OC)c(S(=O)(=O)N3CCOCC3)c2)c1 7.46%, C/C(=N\NC(=O)COc1ccc([N+](=O)[O-])cc1)c1ccco1 11.5%, COc1ccc(S(=O)(=O)Nc2ccc3cn[nH]c3c2)cc1[N+](=O)[O-] -4.82%
